The list is not random: actives were taken first. Their share in the collection is about 3.4%.
GPR151 activ = activators of human GPR151, primary screen, cell-based, PathHunter beta-arrestin, luminescence. PathHunter beta-arrestin GPR151 cells. activation, % at 11.2 µM. 650,000 tested, 1% active. AID 1508602, 2020; in the data active = activation above about 4.9%
TEAD-YAP inh = TEAD-YAP interaction inhibition, primary screen, TEAD-YAP interaction inhibitor project, luminescence, HEK-TIYL cells; TEAD-Gal4/YAP UAS-luciferase luminescence; inhibition, % at 9.12 µM; 640,000 tested, 1.4% active; AID 1259422, 2018; in the data active = inhibition above about 32%
MITF inh = MITF inhibitors, primary screen, biochemical, AlphaScreen, human | inhibition, % at 2.6 µM | 650,000 tested, 0.91% active | Microphthalmia-associated transcription factor (Homo sapiens), O75030 | AlphaScreen MITF homodimerization, bead proximity signal; in the data active = inhibition above about 50%
Target sequence (O75030 whole entry, looked up): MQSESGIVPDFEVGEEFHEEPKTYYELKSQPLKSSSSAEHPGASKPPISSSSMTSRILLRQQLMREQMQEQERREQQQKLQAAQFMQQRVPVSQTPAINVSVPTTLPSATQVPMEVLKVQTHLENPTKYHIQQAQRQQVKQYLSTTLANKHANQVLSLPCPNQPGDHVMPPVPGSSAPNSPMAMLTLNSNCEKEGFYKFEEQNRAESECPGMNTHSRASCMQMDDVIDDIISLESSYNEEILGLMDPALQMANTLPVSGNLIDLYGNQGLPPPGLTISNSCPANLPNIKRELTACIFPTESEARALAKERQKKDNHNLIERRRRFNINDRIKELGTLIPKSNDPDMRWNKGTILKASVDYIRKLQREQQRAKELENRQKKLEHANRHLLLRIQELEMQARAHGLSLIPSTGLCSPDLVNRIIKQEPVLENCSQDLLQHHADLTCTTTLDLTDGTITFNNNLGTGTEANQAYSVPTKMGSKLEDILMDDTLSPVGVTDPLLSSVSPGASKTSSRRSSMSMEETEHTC
FBW7 activator = FBW7 E3 ligase activators, primary screen, biochemical, AlphaScreen, human; normalized activity (activation), % at 26.1 µM; AID 1259310, 2017; F-box/WD repeat-containing protein 7 (Homo sapiens), Q969H0; 650,000 tested, 0.13% active; AlphaScreen FBW7–phospho-cyclin E peptide binding, activator screen; in the data active = normalized activity above about 1.9%;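 note: purified mutant Fbw7 with reduced substrate affinity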
Of the large screens only hits and unclear results are named; the others gave an inactive call; ! = not active in a repeat.

COC(=O)/C(N=Nc1ccc(-c2ccccc2)cc1)=C(/O)CCl	TEAD-YAP inh 61
O=C(Nc1cccc(O)c1)c1ccc(N2C(=O)c3cccc([N+](=O)[O-])c3C2=O)cc1	TEAD-YAP inh 34.2
CC1CCCC(C)N1C(=O)COc1ccccc1C#N (centres undefined)	none
CCN(CC)S(=O)(=O)c1ccc(C(=O)NCc2nnc(SCC(=O)N3N=C(c4cccs4)CC3c3ccc(F)cc3)n2C)cc1 (centres undefined)	none
Nc1nc(-c2ccccc2)cc(N2CCCC2)n1	TEAD-YAP inh 45
COc1ccc(-c2cc(C(=O)NN)[nH]n2)cc1	TEAD-YAP inh 62
CCc1cc(OCCN2CCNCC2)ccc1Cl	none
c1cn(-c2ccc(Nc3nc(NCCN4CCOCC4)c4ncn(C5CCCCC5)c4n3)cc2)cn1	TEAD-YAP inh 46.9
Cc1sc(NC(=O)c2cc(-c3ccc(C(C)(C)C)cc3)nc3ccccc23)c(C(N)=O)c1C	TEAD-YAP inh 46
CSCC(N)c1nc2ccccc2[nH]1 (centres undefined)	none
CCCCCOC(=O)C1=C(C)NC(=O)NC1c1cccc(OCc2ccccc2)c1 (centres undefined)	none
CSc1ccc(CN2CCC(N3CCCCC3)CC2)cc1	none
COc1ccc(/C=C2/C(=O)ON=C2c2ccccc2)cc1	none
CCCCC(=O)NC(c1cccs1)c1ccc2cccnc2c1O (centres undefined)	TEAD-YAP inh 88
CCOc1cc(N2CCOCC2)c(OCC)cc1NC(=O)c1cc(Cl)c(Cl)cc1C(=O)O	MITF inh 70
COc1ccc(/C=N/Nc2cc(-n3cc(C)cn3)ncn2)c(OC)c1	none
Cc1cc(C)n2cc(CSCc3ccc(Cl)cc3)nc2n1	none
COCCn1c(=S)[nH]c2cc(C(=O)NC(C)C)ccc2c1=O	none
CC(Oc1cccc2ccccc12)C(=O)N/N=C/c1cc([N+](=O)[O-])ccc1O (centres undefined)	TEAD-YAP inh 37
CS(=O)(=O)N(CC(=O)N1CCN(c2ccccc2)CC1)c1ccc2c(c1)OCO2	none
O=C(NN1C(=O)CCC1=O)c1ccccc1O	TEAD-YAP inh 47.0
O=C1C=C(Nc2ccc(Cl)cc2)CC(c2ccccc2)C1 (centres undefined)	TEAD-YAP inh 32.8
Cc1ccc(NC(=O)CN2C(=O)C(C)SC(C)C2=O)cc1 (centres undefined)	none
O=c1c(-c2ccccc2)c(N2CCN(c3cccc(Cl)c3)CC2)c1=O	none
COc1ccc(-c2cc3nc(C)cc(N)n3n2)cc1	TEAD-YAP inh 74
Nc1c(C(=O)c2cccs2)sc2nc(C3CC3)cc(-c3ccccc3)c12	none
O=C1NN(c2ccccc2)C(=O)/C1=C\c1ccc(-c2ccc([N+](=O)[O-])cc2)o1	none
Cc1ccc2oc(C(=O)N3CCC4(CC3)NC(=O)c3ccccc3O4)cc(=O)c2c1	none
O=C(CSc1nc(-c2ccccc2)ns1)N1CCCCCC1	TEAD-YAP inh 39.5
COCCNc1c2c(nc3c(-c4ccc(OC)cc4)c(C)nn13)CCC2	none
CN(C)CCNC(=O)c1cc2c(s1)-c1ccccc1SC2	none
CCOc1ccc(/C=N\NC(=O)c2ccccn2)cc1	TEAD-YAP inh 36.4
CC1Cc2ccccc2N1S(=O)(=O)c1ccc2[nH]c(=O)[nH]c2c1 (centres undefined)	TEAD-YAP inh 37
O=C(Nc1ccc(Cl)cn1)c1ccc(S(=O)(=O)c2ccccc2)cc1	none
CCS(=O)(=O)N1CCCC(C(=O)N2CCc3ccccc3C2)C1 (centres undefined)	none
CCN(CC)S(=O)(=O)c1cccc(C(=O)Nc2nc(COc3ccccc3)cs2)c1	TEAD-YAP inh 32
COc1ccccc1-n1c(C)cc(/C=C2/C(=N)N3C=CSC3=NC2=O)c1C	TEAD-YAP inh 94.3
CN(C)CCOC(=O)c1ccc(S(=O)(=O)N(C)C)o1	none
CCOc1ccc(Br)cc1C(=O)N/N=C/c1ccc2c(c1)OCO2	TEAD-YAP inh 33
O=C(N/N=C\c1ccccc1F)c1cnccn1	none
Cc1ccc(C(=O)NNC(=O)C2c3ccccc3Oc3ccccc32)cc1	none
Cc1nc(NC(=O)c2ccc(Br)o2)sc1C(=O)N(C)C	none
CC(=O)NC(CC(C)C)C(=O)NC(Cc1ccccc1)C(N)=O (centres undefined)	FBW7 activator 2.5
Cc1ccc(-c2nn(-c3ccccc3)cc2C2CC(c3ccc(F)cc3)=NN2c2ccccc2)o1 (centres undefined)	none
O=C(NCc1ccccc1)c1ccc2cncc(-c3ccccc3)c2n1	TEAD-YAP inh 66, MITF inh 60
FC(F)Oc1ccc(Nc2nccc(-c3cncc(N4CCOCC4)c3)n2)cc1	none
OCCCNc1ccc2ncc(-c3ccsc3)n2n1	TEAD-YAP inh 51
Cc1nc(C)n(-c2ccc(Nc3ncc(F)c(-c4cc(F)cc(N5CCN(C)CC5)c4)n3)cc2)n1	TEAD-YAP inh 64
O=C(NC1CC1)c1ccc(-c2nc(NC3CC3)c3ncn(-c4ccccc4)c3n2)cc1	TEAD-YAP inh 33
CCOc1cc(/C=C2/C(=N)N3N=C(CC)SC3=NC2=O)cc(Cl)c1OCCOc1ccc(C)cc1C	none
COCc1c(C#N)c(Cl)nc(C)c1[N+](=O)[O-]	none
c1ccc2c(NCCc3cnc[nH]3)c3ccccc3nc2c1	TEAD-YAP inh 77
Cc1c(C(=O)OCc2ccccc2)[nH]c2c1C(=O)CC(c1ccco1)C2 (centres undefined)	TEAD-YAP inh 56.8
CCCCCC(=O)N1c2ccccc2NC2=C(C(=O)CC(c3ccc(N(CC)CC)cc3)C2)C1c1ccco1 (centres undefined)	TEAD-YAP inh 47
COC(=O)CCCNc1nncc(-c2ccc3c(c2)OCO3)n1	TEAD-YAP inh 35
COC(=O)c1cnc(Nc2cc(Cl)ccc2OC)c2ccccc12	none
CC(C)(C)c1ccc(C(=O)Nc2ccc(S(=O)(=O)N3CCCCC3c3cccnc3)cc2)cc1 (centres undefined)	TEAD-YAP inh 42.6
CC1=NOC(=O)/C1=C/c1ccc(OCc2ccc(Cl)cc2)cc1	MITF inh 56
Cc1ccc(OCC(=O)NNC(=O)COc2ccc(Br)cc2C)c(C)c1	none
COCCCNC(=O)c1cnn2c(C)c(Cc3ccc(C)cc3)c(C)nc12	TEAD-YAP inh 40
N/C(=N\OC(=O)/C=C/c1ccccc1)c1cccnc1	none
COc1cc(Br)cc(/C=N/NC(=O)c2ccc(C)nc2)c1O	MITF inh 64
CC1(C)C2C[C@@H](OC(=O)Nc3cccc4ccccc34)[C@](C)(O)CC21 (some centres undefined)	none
COc1cc2nc(Oc3ccccc3)nc(Nc3ccc(N4CCOCC4)cc3)c2cc1OC	TEAD-YAP inh 41.6
Cc1[nH]ccc2c1[nH]c1cc(=O)ccc12	TEAD-YAP inh 37!
CCOc1ccccc1N=CC1=C(O)CC(c2ccccc2)CC1=O (centres undefined)	FBW7 activator 2.0!
CC1=CC2=NC(=O)/C(=C\c3cc(C)n(-c4cccc(C)c4)c3C)C(=N)N2O1	TEAD-YAP inh 49.8
Cc1ccc2c(c1)sc1nc(-c3ccccc3)cn12	TEAD-YAP inh 96, FBW7 activator 2.4
c1cn(-c2ccc(Nc3nccc(Nc4ccc5c(c4)OCO5)n3)cc2)cn1	TEAD-YAP inh 36
CCOC(=O)c1c(C)[nH]c(C(=O)CSc2nccn2C)c1C	TEAD-YAP inh 87
CCCCC(=O)NC(c1ccccc1OC)c1ccc2cccnc2c1O (centres undefined)	TEAD-YAP inh 73
Cc1cc(C)n(-c2cc(N3CCN(C(=O)c4cccc(Cl)c4)CC3)ccc2[N+](=O)[O-])n1	none
CCOc1ccc(/C=C2/C(=O)ON=C2C)cc1Br	MITF inh 55
COc1ccccc1C(NC(=O)c1cnccn1)c1nccn1C (centres undefined)	none

Bioassay records (PubChem BioAssay)
